assay: HSE-luciferase reporter activators – cell-based (AID 1611); settings: human cells, HSE-luciferase heat shock reporter; stronger effect = higher value

Compound	fold change
CC(=O)OCC(=O)[C@H]1CCC2C3CCC4=CC(=O)CC[C@]4(C)C3CC[C@@]21C (stereo not given in full)	1.05
COC(=O)Nc1nc2ccc(Sc3ccccc3)cc2[nH]1	0.92
Cc1cccc(Nc2ccccc2C(=O)O)c1C	1.2
NC[C@H]1O[C@H](O[C@H]2[C@H](O)[C@@H](O[C@H]3O[C@H](CO)[C@@H](O)[C@H](N)[C@H]3O)[C@H](N)C[C@@H]2N)[C@H](O)[C@@H](O)[C@@H]1O	1.87
CC(=O)Oc1ccc2c(c1)CCC1C2CC[C@@]2(C)C1CC[C@@H]2OC(C)=O (stereo not given in full)	1.07
CC[C@H]1OC(=O)[C@H](C)[C@@H](O[C@H]2C[C@@](C)(OC)[C@@H](O)[C@H](C)O2)[C@H](C)[C@@H](O[C@@H]2O[C@H](C)C[C@H](N(C)C)[C@H]2O)[C@](C)(O)C[C@@H](C)CN(C)[C@H](C)[C@@H](O)[C@]1(C)O	293
CCN(CC)CCCC(C)Nc1c2ccc(Cl)cc2nc2ccc(OC)cc12 (stereo not given)	0.97
CCC(=O)O[C@H]1[C@H](O[C@@H]2[C@@H](C)[C@H](O[C@H]3C[C@@](C)(OC)[C@@H](O)[C@H](C)O3)[C@@H](C)C(=O)O[C@H](CC)[C@@](C)(O)[C@H](O)[C@@H](C)C(=O)[C@H](C)C[C@@]2(C)O)O[C@H](C)C[C@@H]1N(C)C	1.55
Cn1c(=O)c2[nH]cnc2n(C)c1=O	1.18
CN[C@@H]1[C@H](OC2[C@H](O[C@H]3[C@H](O)[C@@H](O)[C@H](N=C(N)N)[C@@H](O)[C@@H]3N=C(N)N)O[C@@H](C)[C@]2(O)C=O)O[C@@H](CO)[C@H](O)[C@H]1O (stereo not given in full)	1.17

— PubChem BioAssay AID1611 (NINDS Approved Drug Screening Program, 2009)
